Structures are written as SMILES. The whole screen tested about 190,000 compounds, of which about 810 (0.43%) were called active. Cut-off read from the data, not from the text of the source: active = inhibition above about 50%; inactive = the rest. The entries come from a sample that favours actives as a whole.

For this experiment, the target named is Mannose-6-phosphate isomerase (Homo sapiens) (UniProt P34949). Kind of experiment: inhibitors of human PMI, primary screen, biochemical, fluorescence intensity, coupled assay (AID 1209).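 Note: plate controls were DMSO vehicle for no effect and wells lacking substrate for full effect.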 The settings on record: purified PMI enzyme, at 20 µM, active compounds read high.
Sequence of Mannose-6-phosphate isomerase (Homo sapiens) (P34949 whole entry, looked up): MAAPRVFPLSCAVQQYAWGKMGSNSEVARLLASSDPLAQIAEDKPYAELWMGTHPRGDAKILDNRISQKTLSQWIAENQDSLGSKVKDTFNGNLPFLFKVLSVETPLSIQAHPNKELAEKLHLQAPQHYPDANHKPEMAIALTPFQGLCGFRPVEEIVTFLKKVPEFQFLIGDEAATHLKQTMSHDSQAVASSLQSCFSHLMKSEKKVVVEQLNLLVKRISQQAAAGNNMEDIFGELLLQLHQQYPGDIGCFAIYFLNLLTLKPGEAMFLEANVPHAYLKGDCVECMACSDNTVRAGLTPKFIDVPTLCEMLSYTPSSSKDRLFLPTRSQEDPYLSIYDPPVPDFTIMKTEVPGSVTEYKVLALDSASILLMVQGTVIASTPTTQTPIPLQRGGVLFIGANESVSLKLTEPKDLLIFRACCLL
In the case of `CC(C)[C@H](NC(=O)c1ccccc1)C(=O)OCC(=O)N1CCN(C(=O)c2ccco2)CC1`, the inhibition was -11.4% (inactive). For the compound `CC(OC(=O)C1=COCCO1)C(=O)Nc1cc(S(=O)(=O)N2CCCCC2)ccc1Cl` (stereo unspecified), the inhibition was -6.3% (inactive). Next, `O=C(Oc1ccc(C(=S)N2CCOCC2)cc1)c1ccccc1`: 3.3% (inactive); `O=c1[nH]c2cc3c(cc2cc1C(c1nnnn1C1CCCC1)N1CCCc2ccccc21)OCCO3` (stereo unspecified): 12.8% (inactive); `COc1ccc(NC(=O)CSc2nnc(Cn3cnc4ccccc43)o2)cc1`: 4.8% (inactive). For `CCCn1nnnc1NC(=O)c1cc(Br)ccc1OC`, the inhibition is 0.2% (inactive). With `O=C(CS(=O)(=O)c1cn(Cc2cccc(F)c2)c2ccccc12)N1CCOCC1`, the inhibition is 5.3% (inactive).

For the compound `C=CCNc1nc(NCc2ccccc2)c(C#N)c2c1CN(C)CC2`, the inhibition is 54.4% (active).

Regarding `O=C(COC(=O)Cc1ccc(Br)cc1)NC1CCCCC1`, the inhibition was -3.4% (inactive). On to `Cc1nc2cc(NC(=O)N3CCCCC3)ccc2n1C`, for which the inhibition is 16.1% (inactive). Next, `CC(C)(C)c1cc(CCC(=O)NN)cc(C(C)(C)C)c1O`: -6.6% (inactive); `COc1ccc(C(=O)C2CCCN(C(=O)c3cccs3)C2)cc1F` (stereo unspecified): -2.9% (inactive); `CCN(CC)c1ccc(NC(=O)COc2ccccc2C)cc1S(=O)(=O)Nc1ccccc1OC`: 38.9% (inactive). As to `CCn1c(SCC(=O)NC2CCS(=O)(=O)C2)nnc1-c1ccccc1` (stereo unspecified), the inhibition was -4.5% (inactive).

`S=C(Nc1ccccc1)Nn1cnnc1`: the inhibition was 48.4% (inactive).

Turning to `Cc1cccc(NC(=O)N(C)Cc2cccs2)c1`, the inhibition was 0.5% (inactive). Regarding `Cc1ccc(-n2nc3ccc(N)cc3n2)cc1`, the inhibition was 38.7% (inactive). Under `O=C1NCCCC2c3c(cc(Br)c(O)c3Br)OC12N1CCCCC1` (stereo unspecified) stands 24.7% (inactive); under `CCNc1ccc(C(=O)OCC(=O)NCCN2C(=O)CSC2=O)cc1[N+](=O)[O-]`, -6.6% (inactive); under `COc1cccc(C(c2sc3nc(C)nn3c2O)N2CCc3ccccc3C2)c1` (stereo unspecified), 65.3% (active). Regarding `Cc1snc(SCC(=O)c2ccc(Cl)cc2)c1C#N`, the inhibition is 56.7% (active). Under `CC(=O)c1cc2c(O)c(O)ccc2o1` stands 81.1% (active); under `COC(=O)[C@H](CC(C)C)NC(=O)CCc1nnc(COc2ccccc2)o1`, -1.7% (inactive). Turning to `COc1ccc(N(C)C(=O)Nc2ccc3c(c2)nnn3C)cc1`, the inhibition was 15.5% (inactive). Take `Cc1c(C(=O)O)c(C(=O)O)nc2ccc(N3CCOCC3)cc12`: the inhibition was 56.4% (active). Consider `COC(=O)C1=C(NC(=O)c2ccccc2C)CCS1`, for which the inhibition was -17.4% (inactive).

For the origin of these results see PubChem BioAssay AID1209 (Sanford-Burnham Center for Chemical Genomics, 2008).
